In PubChem BioAssay AID1578 (Sanford-Burnham Center for Chemical Genomics, 2009) one finds inhibition data, which are given here for 61 molecules.

Out of some 290,000 compounds screened, about 3,000 (1%) were called active. Shown is part of a subset that was picked to be rich in actives. Values without a mark were called inactive. Rule as the data show it: active = inhibition mostly above about 36% (no sharp cut-off); inactive = mostly below about 34%.

This experiment is described as follows: inhibition of NOD1-driven NF-kB reporter – cell-based, luminescence, uHTS, primary screen (AID 1578).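 Also: HEK-293T reporter cells stimulated with the NOD1 agonist gamma-tri-DAP.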 The settings on record: NOD1-driven NF-kB luciferase reporter cells, at 4 µM, hits give high values. Background: A reporter such as luciferase makes a cellular process visible.
As for `O=C(N/N=C(/c1ccccc1)c1ccncc1)c1ccc2c(c1)OCO2`, the inhibition was -26.7%.

Consider `COc1ccc(NC(=O)c2ccc(-c3csc(C)n3)cc2)cc1`, for which the inhibition is -5.5%.

As to `COc1cc(C2NC(=S)NC(C)=C2C(=O)Nc2ccc(C)cc2)ccc1O` (stereo unspecified), the inhibition was -50%.

`CCOc1ccc(C(=O)O/N=C(\N)c2ccccn2)cc1`: the inhibition is 20.4%.

In the case of `Cc1ccc(C(=O)Nc2ccc(S(=O)(=O)Nc3cnc4ccccc4n3)cc2)cc1`, the inhibition was -14.5%.

Turning to `CCOC(=O)CSc1cccc2cccnc12`, the inhibition is 85.4% (active).

With `Cc1ccc(C(=O)Nc2cccc(C(F)(F)F)c2)cc1Nc1ccccn1`, the inhibition is -7.5%.

As to `COc1ccc(Cl)cc1NC(=O)CSc1nc(C)cc(C)n1`, the inhibition is -29.7%.

On to `Cc1ccc(-n2c(C)n[nH]c2=S)cc1C`, for which the inhibition was 3.4%.

Consider `Oc1ccc(Nc2ccnc3cc(Cl)ccc23)cc1`, for which the inhibition is 53.4% (active).

In the case of `Clc1ccc(CNC2CCCC2)cc1`, the inhibition is 9.1%.

In the case of `Cc1cc(C(F)(F)F)nn1CC(=O)NCc1ccco1`, the inhibition was -18%.

Consider `CCOC(=O)c1[nH]ncc1CN1CCCC(C(=O)c2cc(Cl)ccc2OC)C1` (stereo unspecified), for which the inhibition was 16.4%.

With `Cc1c(/C=C/C(=O)c2cccs2)cnn1C`, the inhibition is 20.7%.

With `CCOC(=O)c1c(/N=C/N(C)C)sc(C=O)c1-c1ccccc1`, the inhibition was -24.2%.

For `COc1cccc(-c2nn3c(-c4cccc(C)c4)nnc3s2)c1`, the inhibition was -87.2%.

In the case of `Cc1cc(/C=N/n2c(COc3ccccc3C)nc3ccccc3c2=O)c(O)c([N+](=O)[O-])c1`, the inhibition is 15%.

Consider `O=C(Nc1ccc(S(=O)(=O)N2CCCCCC2)cc1)c1ccc(Br)o1`, for which the inhibition was 26.1%.

For the molecule `COC(=O)c1c(C(=O)OC)c(-c2ccc(Cl)c(Cl)c2)n2c1CCC2`, the inhibition is -14.5%.

For `COc1ccc(/C=C/c2ccc3c(Br)ccc(O)c3n2)cc1`, the inhibition was 0.6%.

With `Cc1cccc(C(=O)Nc2ccc(C(=O)Nc3ccc(O)cc3)cc2)c1`, the inhibition is -22.1%.

As to `O=C(C[n+]1cc(-c2ccc(F)cc2)n2c1CCC2)Nc1nc(-c2ccc(F)cc2)cs1`, the inhibition is 11.7%.

`Cc1nc(C)n(CCNC(=O)c2ccco2)n1`: the inhibition is -15.3%.

Take `O=C1NC(=S)S/C1=C\c1ccc(SCc2ccccc2)o1`: the inhibition is 91.8% (active).

For the molecule `O=C(CSCc1cnn(-c2ccccc2)c1-n1cccc1)NCc1cccnc1`, the inhibition was 60.7% (active).

As for `CC(C)(C)c1nc(CN2CCCCC2)cc(CN2CCCCC2)c1O`, the inhibition is -2.5%.

Consider `CCOc1ccc(NS(=O)(=O)c2ccc(NC(=O)C3CC3)cc2)cc1`, for which the inhibition was 23.9%.

`O=C(CN1CCCC1)Nc1nnc(-c2cccs2)s1`: the inhibition was 74.9% (active).

With `Cn1nnc2cc(NC(=O)Nc3cccc(C(F)(F)F)c3)ccc21`, the inhibition was -5.1%.

Take `CCC/C(C)=C/c1ccc(CC)cn1`: the inhibition was 12.7%.

As for `CCN(CC)S(=O)(=O)c1cc(NC(=O)Cn2ncc(Cl)c(Cl)c2=O)ccc1C`, the inhibition is 62.3% (active).

Consider `CCCCc1n[nH]c2c1/C(=N/O)CC(C)(C)C2`, for which the inhibition is -12.1%.

`Oc1ccc(-c2cn3ccccc3n2)cc1O`: the inhibition was 1.7%.

Consider `COc1cccc(/C=N/Nc2ccc([N+](=O)[O-])cc2)c1O`, for which the inhibition was -2.8%.

Consider `O=C(O)c1ccc(N/N=C/c2ccc(C(F)(F)F)cc2)cc1`, for which the inhibition was 17.4%.

Turning to `Cc1ccc(NC(=S)NCC(O)c2ccccc2)c(C)c1` (stereo unspecified), the inhibition is -31%.

For the molecule `CCC(C)C(=O)Nc1cc(C(=O)OC)ccc1C(=O)OC` (stereo unspecified), the inhibition was -11.8%.

Regarding `CCC(=O)c1c(OCc2ccccc2)ccc2c(C)cc(=O)oc12`, the inhibition was 3.9%.

In the case of `CC(Oc1ccccc1)c1ccnc2nc(/N=C/N(C)C)nn12` (stereo unspecified), the inhibition was -24.9%.

In the case of `CCCC(c1nnnn1C(C)(C)C)N1CCN(c2ccccc2)CC1` (stereo unspecified), the inhibition was -12.7%.

Consider `c1ccc(-c2nc3cnccn3c2Nc2ccc3c(c2)OCCO3)cc1`, for which the inhibition is -26.2%.

For the molecule `CCC(CC)c1nc(NCCC(=O)O)c2ccccc2n1`, the inhibition was -13.4%.

On to `O=C(NCc1cccc(C(F)(F)F)c1)C1CC(c2cccc(F)c2)=NO1` (stereo unspecified), for which the inhibition is -5%.

As for `CN1CCN(C(=S)c2ccc(Cl)cc2)CC1`, the inhibition is 1.9%.

For the molecule `COc1ccc(/C(O)=C2/C(=O)C(=O)N(c3ccccn3)C2c2ccc(C(C)C)cc2)cc1` (stereo unspecified), the inhibition was -7.2%.

As for `O=C(O)c1cccc(COc2ccc(CO)cc2Cl)c1`, the inhibition is 99.2% (active).

For `CN(C(=O)CN1CCN(c2ccccc2F)CC1)C1CCCc2ccccc21` (stereo unspecified), the inhibition is -20.5%.

Turning to `COC(=O)/C=C/c1ccc(-n2ccnc2)cc1`, the inhibition was -9.9%.

As to `COc1ccc2[nH]c(C(=O)Nc3ncc(C)cc3Br)cc2c1`, the inhibition is 1.8%.

On to `Cc1ccc(Sc2cc(NCCCO)c([N+](=O)[O-])c3nonc23)cc1`, for which the inhibition is 2.1%.

On to `CC(=O)C(=Cc1ccc(C(=O)O)cc1)C(C)=O`, for which the inhibition is -17.7%.

Turning to `COc1cc(CN2CCN(CCOCCO)CC2)cc(OC)c1OC`, the inhibition was -4.8%.

Turning to `NC(=O)CSc1nc(C23CC4CC(CC(C4)C2)C3)nc2ccccc12`, the inhibition is 58.4% (active).

For the molecule `CCN(CC)C(=O)CSc1nc(O)cc(=O)n1-c1ccccc1OC`, the inhibition is -12.3%.

`CCN(CC)CCCNC(=O)C1c2ccccc2C(=O)N(CCOC)C1c1ccc(F)cc1` (stereo unspecified): the inhibition was -40.8%.

Consider `O=C(Nc1ccc(N2CCOCC2)cc1)C1CC(=O)N(c2ccccc2)C1` (stereo unspecified), for which the inhibition was -35.3%.

For `CN(C)Cc1ccc(F)cc1Sc1cc(Cl)ccc1Cl`, the inhibition is 63.7% (active).

In the case of `COc1ccc(CNC(=O)CCC(=O)N2CC(C)Oc3ccccc32)cc1` (stereo unspecified), the inhibition is -16.3%.

For `CCc1cccc(N(C(=O)c2csnn2)C(C(=O)NC2CCCC2)c2cccnc2)c1` (stereo unspecified), the inhibition is -10.2%.

On to `COc1ccc(C(=O)NC(=S)N(C)Cc2ccccc2)cc1Br`, for which the inhibition is 45% (active).

For `Cc1cc(C)c(C(=O)NC2CCCc3c2cnn3-c2cccc(C)c2C)o1` (stereo unspecified), the inhibition is -10.7%.

The term inhibition denotes the change of the read-out against control, counted positive when it falls.
